# Laboratory results: article PMC11062922 (Nature Chemical Biology, 2023)
# Where two headings read alike, the source gives them in different places.
# Tests used:
# MARK4 = conditions: read-out: apparent Kd, n = 1
# NTRK1 = conditions: read-out: apparent Kd, n = 1
# [1] = compound concentrations:100 nM and 1000 nM (sheet 'Lestaurtinib' of Supplementary Table 1),run:Lestaurtinib_02724_R3,Plate:MR021
# [2] = compound concentrations:100 nM and 1000 nM (sheet 'Lestaurtinib' of Supplementary Table 1),run:Lestaurtinib_02741_R2,Plate:MR023
# [3] = compound concentrations:100 nM and 1000 nM (sheet 'Lestaurtinib' of Supplementary Table 1),run:Lestaurtinib_02741_R3,Plate:MR023
# [4] = compound concentrations:100 nM and 1000 nM (sheet 'Lestaurtinib' of Supplementary Table 1),run:Lestaurtinib_02748_R1,Plate:MR024
substance,measurement,setting,value
Lestaurtinib,potency estimated from few doses,MARK4; [1],113 nM
same,potency estimated from few doses,MARK4; [2],144 nM
same,potency estimated from few doses,MARK4; [3],82.4 nM
same,potency estimated from few doses,MARK4; [4],151 nM
same,potency estimated from few doses,"MARK4; compound concentrations:100 nM and 1000 nM (sheet 'Lestaurtinib' of Supplementary Table 1),run:Lestaurtinib_02748_R2,Plate:MR024",97.8 nM
same,potency estimated from few doses,"MARK4; compound concentrations:100 nM and 1000 nM (sheet 'Lestaurtinib' of Supplementary Table 1),run:Lestaurtinib_02748_R3,Plate:MR024",98.7 nM
same,potency estimated from few doses,"MARK4; compound concentrations:100 nM and 1000 nM (sheet 'Lestaurtinib' of Supplementary Table 1),run:Lestaurtinib_02752_R1,Plate:MR025",84.2 nM
same,potency estimated from few doses,"MARK4; compound concentrations:100 nM and 1000 nM (sheet 'Lestaurtinib' of Supplementary Table 1),run:Lestaurtinib_02752_R3,Plate:MR025",113 nM
same,potency estimated from few doses,"MARK4; compound concentrations:100 nM and 1000 nM (sheet 'Lestaurtinib' of Supplementary Table 1),run:Lestaurtinib_02765_R1,Plate:MR026",86.1 nM
same,potency estimated from few doses,"MARK4; compound concentrations:100 nM and 1000 nM (sheet 'Lestaurtinib' of Supplementary Table 1),run:Lestaurtinib_02765_R3,Plate:MR026",95.3 nM
same,potency estimated from few doses,"MARK4; compound concentrations:100 nM and 1000 nM (sheet 'Lestaurtinib' of Supplementary Table 1),run:Lestaurtinib_02766_R1,Plate:MR027",154 nM
same,potency estimated from few doses,"MARK4; compound concentrations:100 nM and 1000 nM (sheet 'Lestaurtinib' of Supplementary Table 1),run:Lestaurtinib_02766_R2,Plate:MR027",63.6 nM
same,potency estimated from few doses,"MARK4; compound concentrations:100 nM and 1000 nM (sheet 'Lestaurtinib' of Supplementary Table 1),run:Lestaurtinib_02766_R3,Plate:MR027",76.7 nM
same,potency estimated from few doses,"MARK4; compound concentrations:100 nM and 1000 nM (sheet 'Lestaurtinib' of Supplementary Table 1),run:Lestaurtinib_02768_R1,Plate:MR028",92.1 nM
same,potency estimated from few doses,"MARK4; compound concentrations:100 nM and 1000 nM (sheet 'Lestaurtinib' of Supplementary Table 1),run:Lestaurtinib_02768_R3,Plate:MR028",80.6 nM
same,potency estimated from few doses,"MARK4; compound concentrations:100 nM and 1000 nM (sheet 'Lestaurtinib' of Supplementary Table 1),run:Lestaurtinib_02795_R1,Plate:MR022",115 nM
same,potency estimated from few doses,"MARK4; compound concentrations:100 nM and 1000 nM (sheet 'Lestaurtinib' of Supplementary Table 1),run:Lestaurtinib_02795_R2,Plate:MR022",157 nM
same,potency estimated from few doses,"MARK4; compound concentrations:100 nM and 1000 nM (sheet 'Lestaurtinib' of Supplementary Table 1),run:Lestaurtinib_02802_R2,Plate:MR029",86 nM
same,potency estimated from few doses,"MARK4; compound concentrations:100 nM and 1000 nM (sheet 'Lestaurtinib' of Supplementary Table 1),run:Lestaurtinib_02802_R3,Plate:MR029",77.8 nM
same,potency estimated from few doses,"MARK4; compound concentrations:100 nM and 1000 nM (sheet 'Lestaurtinib' of Supplementary Table 1),run:Lestaurtinib_02896_R2,Plate:MR030",141 nM
same,potency estimated from few doses,"MARK4; compound concentrations:100 nM and 1000 nM (sheet 'Lestaurtinib' of Supplementary Table 1),run:Lestaurtinib_02896_R3,Plate:MR030",87.4 nM
same,potency estimated from few doses,"MARK4; compound concentrations:100 nM and 1000 nM (sheet 'Lestaurtinib' of Supplementary Table 1),run:Lestaurtinib_03172_R1,Plate:MR031",86.8 nM
same,potency estimated from few doses,"MARK4; compound concentrations:100 nM and 1000 nM (sheet 'Lestaurtinib' of Supplementary Table 1),run:Lestaurtinib_03172_R2,Plate:MR031",297 nM
same,potency estimated from few doses,"MARK4; compound concentrations:100 nM and 1000 nM (sheet 'Lestaurtinib' of Supplementary Table 1),run:Lestaurtinib_03252_R1,Plate:MR032",41.6 nM
same,potency estimated from few doses,"MARK4; compound concentrations:100 nM and 1000 nM (sheet 'Lestaurtinib' of Supplementary Table 1),run:Lestaurtinib_03252_R2,Plate:MR032",59.5 nM
same,potency estimated from few doses,"MARK4; compound concentrations:100 nM and 1000 nM (sheet 'Lestaurtinib' of Supplementary Table 1),run:Lestaurtinib_03260_R1,Plate:MR033",469 nM
same,potency estimated from few doses,"MARK4; compound concentrations:100 nM and 1000 nM (sheet 'Lestaurtinib' of Supplementary Table 1),run:Lestaurtinib_03260_R2,Plate:MR033",609 nM
same,potency estimated from few doses,"MARK4; compound concentrations:100 nM and 1000 nM (sheet 'Lestaurtinib' of Supplementary Table 1),run:Lestaurtinib_03260_R3,Plate:MR033",165 nM
same,potency estimated from few doses,"NTRK1; compound concentrations:100 nM and 1000 nM (sheet 'Lestaurtinib' of Supplementary Table 1),run:Lestaurtinib_02339_R2,Plate:MR001",1580 nM
same,potency estimated from few doses,"NTRK1; compound concentrations:100 nM and 1000 nM (sheet 'Lestaurtinib' of Supplementary Table 1),run:Lestaurtinib_02339_R3,Plate:MR001",1910 nM
same,potency estimated from few doses,"NTRK1; compound concentrations:100 nM and 1000 nM (sheet 'Lestaurtinib' of Supplementary Table 1),run:Lestaurtinib_02364_R1,Plate:MR002",893 nM
same,potency estimated from few doses,"NTRK1; compound concentrations:100 nM and 1000 nM (sheet 'Lestaurtinib' of Supplementary Table 1),run:Lestaurtinib_02364_R2,Plate:MR002",971 nM
same,potency estimated from few doses,"NTRK1; compound concentrations:100 nM and 1000 nM (sheet 'Lestaurtinib' of Supplementary Table 1),run:Lestaurtinib_02364_R3,Plate:MR002",789 nM
same,potency estimated from few doses,"NTRK1; compound concentrations:100 nM and 1000 nM (sheet 'Lestaurtinib' of Supplementary Table 1),run:Lestaurtinib_02381_R1,Plate:MR004",763 nM
same,potency estimated from few doses,"NTRK1; compound concentrations:100 nM and 1000 nM (sheet 'Lestaurtinib' of Supplementary Table 1),run:Lestaurtinib_02381_R2,Plate:MR004",626 nM
same,potency estimated from few doses,"NTRK1; compound concentrations:100 nM and 1000 nM (sheet 'Lestaurtinib' of Supplementary Table 1),run:Lestaurtinib_02381_R3,Plate:MR004",1330 nM
same,potency estimated from few doses,"NTRK1; compound concentrations:100 nM and 1000 nM (sheet 'Lestaurtinib' of Supplementary Table 1),run:Lestaurtinib_02407_R1,Plate:MR005",1580 nM
same,potency estimated from few doses,"NTRK1; compound concentrations:100 nM and 1000 nM (sheet 'Lestaurtinib' of Supplementary Table 1),run:Lestaurtinib_02422_R1,Plate:MR006",1590 nM
same,potency estimated from few doses,"NTRK1; compound concentrations:100 nM and 1000 nM (sheet 'Lestaurtinib' of Supplementary Table 1),run:Lestaurtinib_02422_R2,Plate:MR006",1420 nM
same,potency estimated from few doses,"NTRK1; compound concentrations:100 nM and 1000 nM (sheet 'Lestaurtinib' of Supplementary Table 1),run:Lestaurtinib_02437_R2,Plate:MR007",1490 nM
same,potency estimated from few doses,"NTRK1; compound concentrations:100 nM and 1000 nM (sheet 'Lestaurtinib' of Supplementary Table 1),run:Lestaurtinib_02437_R3,Plate:MR007",113 nM
same,potency estimated from few doses,"NTRK1; compound concentrations:100 nM and 1000 nM (sheet 'Lestaurtinib' of Supplementary Table 1),run:Lestaurtinib_02438_R1,Plate:MR008",1000 nM
same,potency estimated from few doses,"NTRK1; compound concentrations:100 nM and 1000 nM (sheet 'Lestaurtinib' of Supplementary Table 1),run:Lestaurtinib_02438_R2,Plate:MR008",1530 nM
same,potency estimated from few doses,"NTRK1; compound concentrations:100 nM and 1000 nM (sheet 'Lestaurtinib' of Supplementary Table 1),run:Lestaurtinib_02443_R1,Plate:MR009",796 nM
same,potency estimated from few doses,"NTRK1; compound concentrations:100 nM and 1000 nM (sheet 'Lestaurtinib' of Supplementary Table 1),run:Lestaurtinib_02473_R1,Plate:MR010",695 nM
same,potency estimated from few doses,"NTRK1; compound concentrations:100 nM and 1000 nM (sheet 'Lestaurtinib' of Supplementary Table 1),run:Lestaurtinib_02473_R2,Plate:MR010",826 nM
same,potency estimated from few doses,"NTRK1; compound concentrations:100 nM and 1000 nM (sheet 'Lestaurtinib' of Supplementary Table 1),run:Lestaurtinib_02482_R2,Plate:MR011",894 nM
same,potency estimated from few doses,"NTRK1; compound concentrations:100 nM and 1000 nM (sheet 'Lestaurtinib' of Supplementary Table 1),run:Lestaurtinib_02482_R3,Plate:MR011",649 nM
same,potency estimated from few doses,"NTRK1; compound concentrations:100 nM and 1000 nM (sheet 'Lestaurtinib' of Supplementary Table 1),run:Lestaurtinib_02487_R2,Plate:MR012",1150 nM
same,potency estimated from few doses,"NTRK1; compound concentrations:100 nM and 1000 nM (sheet 'Lestaurtinib' of Supplementary Table 1),run:Lestaurtinib_02487_R3,Plate:MR012",921 nM
same,potency estimated from few doses,"NTRK1; compound concentrations:100 nM and 1000 nM (sheet 'Lestaurtinib' of Supplementary Table 1),run:Lestaurtinib_02496_R1,Plate:MR013",946 nM
same,potency estimated from few doses,"NTRK1; compound concentrations:100 nM and 1000 nM (sheet 'Lestaurtinib' of Supplementary Table 1),run:Lestaurtinib_02496_R2,Plate:MR013",1400 nM
same,potency estimated from few doses,"NTRK1; compound concentrations:100 nM and 1000 nM (sheet 'Lestaurtinib' of Supplementary Table 1),run:Lestaurtinib_02496_R3,Plate:MR013",828 nM
same,potency estimated from few doses,"NTRK1; compound concentrations:100 nM and 1000 nM (sheet 'Lestaurtinib' of Supplementary Table 1),run:Lestaurtinib_02566_R2,Plate:MR014",898 nM
same,potency estimated from few doses,"NTRK1; compound concentrations:100 nM and 1000 nM (sheet 'Lestaurtinib' of Supplementary Table 1),run:Lestaurtinib_02572_R1,Plate:MR015",810 nM
same,potency estimated from few doses,"NTRK1; compound concentrations:100 nM and 1000 nM (sheet 'Lestaurtinib' of Supplementary Table 1),run:Lestaurtinib_02572_R3,Plate:MR015",974 nM
same,potency estimated from few doses,"NTRK1; compound concentrations:100 nM and 1000 nM (sheet 'Lestaurtinib' of Supplementary Table 1),run:Lestaurtinib_02577_R2,Plate:MR016",1300 nM
same,potency estimated from few doses,"NTRK1; compound concentrations:100 nM and 1000 nM (sheet 'Lestaurtinib' of Supplementary Table 1),run:Lestaurtinib_02584_R2,Plate:MR017",1000 nM
same,potency estimated from few doses,"NTRK1; compound concentrations:100 nM and 1000 nM (sheet 'Lestaurtinib' of Supplementary Table 1),run:Lestaurtinib_02601_R1,Plate:MR018",1580 nM
same,potency estimated from few doses,"NTRK1; compound concentrations:100 nM and 1000 nM (sheet 'Lestaurtinib' of Supplementary Table 1),run:Lestaurtinib_02601_R2,Plate:MR018",673 nM
same,potency estimated from few doses,"NTRK1; compound concentrations:100 nM and 1000 nM (sheet 'Lestaurtinib' of Supplementary Table 1),run:Lestaurtinib_02601_R3,Plate:MR018",924 nM
same,potency estimated from few doses,"NTRK1; compound concentrations:100 nM and 1000 nM (sheet 'Lestaurtinib' of Supplementary Table 1),run:Lestaurtinib_02606_R2,Plate:MR019",1210 nM
same,potency estimated from few doses,"NTRK1; compound concentrations:100 nM and 1000 nM (sheet 'Lestaurtinib' of Supplementary Table 1),run:Lestaurtinib_02606_R3,Plate:MR019",1600 nM
same,potency estimated from few doses,"NTRK1; compound concentrations:100 nM and 1000 nM (sheet 'Lestaurtinib' of Supplementary Table 1),run:Lestaurtinib_02624_R1,Plate:MR020",1300 nM
same,potency estimated from few doses,"NTRK1; compound concentrations:100 nM and 1000 nM (sheet 'Lestaurtinib' of Supplementary Table 1),run:Lestaurtinib_02624_R2,Plate:MR020",614 nM
same,potency estimated from few doses,"NTRK1; compound concentrations:100 nM and 1000 nM (sheet 'Lestaurtinib' of Supplementary Table 1),run:Lestaurtinib_02624_R3,Plate:MR020",873 nM
same,potency estimated from few doses,"NTRK1; compound concentrations:100 nM and 1000 nM (sheet 'Lestaurtinib' of Supplementary Table 1),run:Lestaurtinib_02724_R2,Plate:MR021",691 nM
same,potency estimated from few doses,NTRK1; [1],628 nM
same,potency estimated from few doses,"NTRK1; compound concentrations:100 nM and 1000 nM (sheet 'Lestaurtinib' of Supplementary Table 1),run:Lestaurtinib_02741_R1,Plate:MR023",772 nM
same,potency estimated from few doses,NTRK1; [2],783 nM
same,potency estimated from few doses,NTRK1; [3],1330 nM
same,potency estimated from few doses,NTRK1; [4],922 nM
